Values joined by “and” are separate entries in the source; they are usually repeats but may differ in a detail not shown here. Equal entries are not always repeated. Records with an inconclusive call do not appear. Active and inactive are the calls of the source. Calls follow the shape of the dose curve; as a rule, active = well fitted curve in the direction sought with a large enough effect in the repeat runs; inconclusive = weak or mixed curves; inactive = no such curve, though single readings can be large; an effect the other way counts as inactive or inconclusive.
assay: qHTS RealTime-Glo MT Cell Viability Assay in HepG2 cells - 16 hour (AID 1224885); conditions: RealTime-Glo luminescence; series mostly up to 76.8 µM; activity change, negative = cytotoxic: at the top concentration; also: nearly all actives have a fitted effect of over 50% in size
Outline: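 HepG2 cells (600/well) were dispensed with RealTime-Glo reagents, incubated 5 h at 37 °C, then treated with compounds in DMSO for up to 40 h. Nonlytic NanoLuc luminescence reflecting viable cells was read at each stated time point.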
% is scaled to controls: 0 for no effect and ±100 for the full control effect; potency is read from the fitted curve at half-maximal effect.

| SMILES | activity change, negative = cytotoxic | Potency |
| --- | --- | --- |
| CCCCCCCCS(=O)C(C)Cc1ccc2c(c1)OCO2 (stereo not given) | 0.798% (inactive) | – |
| NNc1nc(-c2ccccc2)cs1 | -13.7% (inactive) | – |
| CCCCC(CC)CN=C(N)NC(N)=NCCCCCCN=C(N)NC(N)=NCC(CC)CCCC (stereo not given) | – | 10.7 µM (active) |
| CCCCCCCCCCCC[N+](C)(C)CCCCCCCCCCCC | – | 8.71 µM (active) |
| CC1=NC(C)OC1C (stereo not given) | -8.63% (inactive) | – |
| C/C=C(\C)C(=O)OCc1ccccc1 | -5.16% (inactive) | – |
| COCCCC/C(=N\OCCN)c1ccc(C(F)(F)F)cc1 | -15.6% [at 35.3 µM] (inactive) | – |
| CCCCCCCCNC(C)C(O)c1ccc(SC(C)C)cc1 (stereo not given) | – | 15.1 µM (active) |
| [Cl][Bi]([Cl])([c]1ccccc1)([c]1ccccc1)[c]1ccccc1 | – | 7.71 µM (active) |
| OCCN1CCN(CC/C=C2/c3ccccc3Sc3ccc(C(F)(F)F)cc32)CC1 | – | 23.9 µM (active) |
| O=c1cccccc1O | -0.98% (inactive) | – |
| CC(C)c1ccc2c(c1)CC[C@H]1[C@](C)(CN)CCC[C@]21C | – | 17.4 µM (active) |
| CCCCCOc1ccccc1/C(=C\SC)n1ccnc1 | -13.2% [at 35.3 µM] (inactive) | – |
| CCCC1O[C@@H]2C[C@H]3[C@@H]4CCC5=CC(=O)C=C[C@]5(C)[C@H]4[C@@H](O)C[C@]3(C)[C@]2(C(=O)CO)O1 (stereo not given in full) | – | inactive |
| O=C(Nc1cccc([N+](=O)[O-])c1)c1cc2ccccc2cc1O | -21.9% (inactive) | – |
| Cc1cc(O)c2ccccc2c1O | – | 13.4 µM (active) |

assay: qHTS RealTime-Glo MT Cell Viability Assay in HEK293 cells - 24 hour (AID 1224886); conditions: RealTime-Glo luminescence; series mostly up to 76.8 µM; activity change, negative = cytotoxicity: at the top concentration; also: nearly all actives have a fitted effect of over 50% in size; as to activity change, negative = cytotoxicity: top concentration of the series differs between compounds
Outline: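 HEK293 cells seeded with NanoLuc/prosubstrate reagent, rested 5 h at 37 C, then dosed and kept at 37 C up to 40 h. Nonlytic real-time luminescence from viable cells read at 0, 8, 16, 24, 32 and 40 h.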

| SMILES | Potency | activity change, negative = cytotoxicity |
| --- | --- | --- |
| CCCCc1oc2ccc(NS(C)(=O)=O)cc2c1C(=O)c1ccc(OCCCN(CCCC)CCCC)cc1 | 10.7 µM (active) | – |
| CCCCCCCCn1sc(Cl)c(Cl)c1=O | 3.89 µM (active) | – |
| Clc1ccccc1C(c1ccccc1)(c1ccccc1)n1ccnc1 | 21.9 µM (active) and 6.01 µM (active) | – |
| [Cl][Au]([Cl])[Cl] | 3.89 µM (active) | – |
| ON=C1CCCC1 | 22.6 µM (active) | – |
| [O-][n+]1ccccc1SSc1cccc[n+]1[O-] | 1.31 µM (active) | – |
| CCCCC(CC)CN=C(N)NC(N)=NCCCCCCN=C(N)NC(N)=NCC(CC)CCCC (stereo not given) | 5.35 µM (active) | – |
| CCCCCCCCCCCC[N+](C)(C)CCCCCCCCCCCC | 6.92 µM (active) | – |
| C/C=C(\C)C(=O)OCc1ccccc1 | – | -5.51% (inactive) |
| CCCCCCCCNC(C)C(O)c1ccc(SC(C)C)cc1 (stereo not given) | 9.52 µM (active) | – |
| [Cl][Bi]([Cl])([c]1ccccc1)([c]1ccccc1)[c]1ccccc1 | 3.07 µM (active) | – |
| OCCN1CCN(CC/C=C2/c3ccccc3Sc3ccc(C(F)(F)F)cc32)CC1 | 19 µM (active) | – |
| CC(C)c1ccc2c(c1)CC[C@H]1[C@](C)(CN)CCC[C@]21C | 12.3 µM (active) | – |
| Cc1cc(O)c2ccccc2c1O | 7.56 µM (active) | – |

assay: qHTS RealTime-Glo MT Cell Viability Assay in HEK293 cells - 8 hour (AID 1224887); conditions: RealTime-Glo luminescence; series mostly up to 76.8 µM; activity change, negative = cytotoxicity: at the top concentration; also: nearly all actives have a fitted effect of over 50% in size; as to activity change, negative = cytotoxicity: top concentration of the series differs between compounds
Outline: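 qHTS format; HEK293 cells with NanoLuc/prosubstrate reagent, 37 C/5% CO2 for 5 h pre-dosing; compounds 23 nL in DMSO; luminescence at each time point reflects viable cells.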

| SMILES | activity change, negative = cytotoxicity | Potency |
| --- | --- | --- |
| Cc1[nH]nc2c1N=C(c1ccccc1Cl)c1cc([N+](=O)[O-])ccc1N2 | -26.8% (inactive) | – |
| CCCCc1oc2ccc(NS(C)(=O)=O)cc2c1C(=O)c1ccc(OCCCN(CCCC)CCCC)cc1 | – | 19 µM (active) |
| OCCCCCCCCCCCCBr | -19.6% (inactive) | – |
| NNc1nc(-c2ccc(N)cc2)cs1 | -2.27% (inactive) | – |
| Nc1nc2ccccc2n1Cc1ccc(F)cc1 | -19.9% [at 35.3 µM] (inactive) | – |
| CCCCCCCCn1sc(Cl)c(Cl)c1=O | – | 3.47 µM (active) |
| Clc1ccccc1C(c1ccccc1)(c1ccccc1)n1ccnc1 | – | 24.5 µM (active) |
| Oc1c(Cl)cc(Cl)c2cccnc12 | -15.6% [at 35.3 µM] (inactive) | – |
| CCCCC(CC)CN=C(N)NC(N)=NCCCCCCN=C(N)NC(N)=NCC(CC)CCCC (stereo not given) | – | 8.49 µM (active) |
| CCCCCCCCCCCC[N+](C)(C)CCCCCCCCCCCC | – | 17.4 µM (active) |
| CC1=NC(C)OC1C (stereo not given) | 0.799% (inactive) | – |
| C/C=C(\C)C(=O)OCc1ccccc1 | -7.59% (inactive) | – |
| COCCCC/C(=N\OCCN)c1ccc(C(F)(F)F)cc1 | -26.3% [at 35.3 µM] (inactive) | – |
| CCCCCCCCNC(C)C(O)c1ccc(SC(C)C)cc1 (stereo not given) | – | 10.7 µM (active) |
| [Cl][Bi]([Cl])([c]1ccccc1)([c]1ccccc1)[c]1ccccc1 | – | 21.7 µM (active) |
| OCCN1CCN(CC/C=C2/c3ccccc3Sc3ccc(C(F)(F)F)cc32)CC1 | – | 21.3 µM (active) |
| O=c1cccccc1O | 5.18% (inactive) | – |
| CC(C)c1ccc2c(c1)CC[C@H]1[C@](C)(CN)CCC[C@]21C | – | 21.9 µM (active) |
| O=C(Nc1cccc([N+](=O)[O-])c1)c1cc2ccccc2cc1O | -12.1% (inactive) | – |
| Cc1cc(O)c2ccccc2c1O | – | 5.35 µM (active) |

assay: A CellTox Green Cytotoxicity Assay to monitor cytotoxicity in HEK293 cells - 16 hour (AID 1224888); conditions: CellTox Green fluorescence; series mostly up to 76.8 µM; activity change: at the top concentration; also: nearly all actives have a fitted effect of over 35% in size
Outline: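 Each value comes from one timepoint of a single continuous run in which HEK293 cells with CellTox Green were exposed to compound for up to 40 h at 37 C, dye fluorescence rising with cell death.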

| SMILES | activity change | Potency |
| --- | --- | --- |
| Cn1cc(C(=O)[C@@H]2CCc3nc[nH]c3C2)c2ccccc21 | 0.251% [at 35.3 µM, hits give high values] (inactive) | – |
| Cc1cc(C2CCCCC2)n(O)c(=O)c1 | -2.93% [at 35.3 µM, hits give high values] (inactive) | – |
| Cc1[nH]nc2c1N=C(c1ccccc1Cl)c1cc([N+](=O)[O-])ccc1N2 | -3.84% (inactive) | – |
| CC1=C(C(=O)OC(C)C)C(c2cccc([N+](=O)[O-])c2)C(C(=O)OC2CN(C(c3ccccc3)c3ccccc3)C2)=C(N)N1 (stereo not given) | 0.839% [at 35.3 µM, hits give high values] (inactive) | – |
| CCCCc1oc2ccc(NS(C)(=O)=O)cc2c1C(=O)c1ccc(OCCCN(CCCC)CCCC)cc1 | – | 23.9 µM (active) |
| OCCCCCCCCCCCCBr | 22% (inactive) | – |
| Cc1ccc(-n2nc(C(C)(C)C)cc2NC(=O)Nc2ccc(OCCN3CCOCC3)c3ccccc23)cc1 | -2.43% [at 35.3 µM, hits give high values] (inactive) | – |
| C/C(=C(/OCCOc1ccc(Cl)cc1)c1ccc(Cl)cc1Cl)n1ccnc1 | -10.3% [at 35.3 µM, hits give high values] (inactive) | – |
| NNc1nc(-c2ccc(N)cc2)cs1 | -16.4% (inactive) | – |
| Nc1nc2ccccc2n1Cc1ccc(F)cc1 | 10.2% [at 35.3 µM, hits give high values] (inactive) | – |
| OCCN(CCO)c1nc(N2CCCCC2)c2nc(N(CCO)CCO)nc(N3CCCCC3)c2n1 | – | 12 µM (active) |
| CCCCCCCCn1sc(Cl)c(Cl)c1=O | – | 1.95 µM (active) |
| [Cl][Au]([Cl])[Cl] | – | 49 µM (active) |
| Oc1c(Cl)cc(Cl)c2cccnc12 | 22.8% [at 35.3 µM, hits give high values] (inactive) | – |
| O=C(NOCC1CC1)c1ccc(F)c(F)c1Nc1ccc(I)cc1Cl | 1.84% [at 35.3 µM, hits give high values] (inactive) | – |
| O=C(N/N=C/c1ccccc1O)c1ccncc1 | 3.57% [at 35.3 µM, hits give high values] (inactive) | – |
| ON=C1CCCC1 | -4.91% (inactive) | – |
| Nc1ccccc1O | -0.0667% (inactive) | – |

| SMILES | activity change | Potency |
| --- | --- | --- |
| [O-][n+]1ccccc1SSc1cccc[n+]1[O-] | – | 8.27 µM (active) |
| CCCCCCCCS(=O)C(C)Cc1ccc2c(c1)OCO2 (stereo not given) | 22.4% (inactive) | – |
| NNc1nc(-c2ccccc2)cs1 | -17.2% (inactive) | – |
| CCCCC(CC)CN=C(N)NC(N)=NCCCCCCN=C(N)NC(N)=NCC(CC)CCCC (stereo not given) | – | 8.49 µM (active) |
| CCCCCCCCCCCC[N+](C)(C)CCCCCCCCCCCC | – | 17.4 µM (active) |
| CC1=NC(C)OC1C (stereo not given) | 0.265% (inactive) | – |
| C/C=C(\C)C(=O)OCc1ccccc1 | 2.99% (inactive) | – |
| COCCCC/C(=N\OCCN)c1ccc(C(F)(F)F)cc1 | 2.53% [at 35.3 µM, hits give high values] (inactive) | – |
| CCCCCCCCNC(C)C(O)c1ccc(SC(C)C)cc1 (stereo not given) | – | 19 µM (active) |
| [Cl][Bi]([Cl])([c]1ccccc1)([c]1ccccc1)[c]1ccccc1 | – | 43.4 µM (active) |
| OCCN1CCN(CC/C=C2/c3ccccc3Sc3ccc(C(F)(F)F)cc32)CC1 | – | 26.8 µM (active) |
| O=c1cccccc1O | -20% (inactive) | – |
| CC(C)c1ccc2c(c1)CC[C@H]1[C@](C)(CN)CCC[C@]21C | – | 24.5 µM (active) |
| CCCCCOc1ccccc1/C(=C\SC)n1ccnc1 | -10.2% [at 35.3 µM, hits give high values] (inactive) | – |
| CCCC1O[C@@H]2C[C@H]3[C@@H]4CCC5=CC(=O)C=C[C@]5(C)[C@H]4[C@@H](O)C[C@]3(C)[C@]2(C(=O)CO)O1 (stereo not given in full) | – | inactive |
| O=C(Nc1cccc([N+](=O)[O-])c1)c1cc2ccccc2cc1O | 3.09% (inactive) | – |
| Cc1cc(O)c2ccccc2c1O | – | 9.52 µM (active) |

Reference: PubChem BioAssay (Tox21)
